# Experimental data published in PubChem BioAssay.
# The source made the active and inactive calls. Unless noted, how the calls were made is not given here.
# How the values were obtained:
# [1] = anti-His antibody binders, primary screen, artefact control for SMM control protein annotation, biochemical, small-molecule microarray, 635 nm fluorescence (AID 1128); settings: anti-His Alexa647 antibody binding, higher = more signal;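 further: score merges feature fluorescence with signal-to-noise for each printed compound spot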
# [2] = test system: Human papillomavirus type 1a E7 protein (residues 1-88); assay: HPV1a E7 small-molecule binders, primary screen, biochemical, small-molecule microarray, residues 1-88, 635 nm (AID 1129); settings: small-molecule microarray binding, fluorescence 635 nm; higher = more signal
# [3] = biological target: Focal adhesion kinase 1 (Homo sapiens) (UniProt Q05397); assay: small-molecule microarray binders of FAK, primary screen, biochemical, 635/667 nm fluorescence, BSA, DTT (AID 1130); settings: PTK2 binding, 635 nm fluorescence, higher = more signal;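 further: composite of spot emission at 667 nm and signal to noise over triplicate slides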
# Chain of Focal adhesion kinase 1 (Homo sapiens) (Q05397 whole entry, looked up): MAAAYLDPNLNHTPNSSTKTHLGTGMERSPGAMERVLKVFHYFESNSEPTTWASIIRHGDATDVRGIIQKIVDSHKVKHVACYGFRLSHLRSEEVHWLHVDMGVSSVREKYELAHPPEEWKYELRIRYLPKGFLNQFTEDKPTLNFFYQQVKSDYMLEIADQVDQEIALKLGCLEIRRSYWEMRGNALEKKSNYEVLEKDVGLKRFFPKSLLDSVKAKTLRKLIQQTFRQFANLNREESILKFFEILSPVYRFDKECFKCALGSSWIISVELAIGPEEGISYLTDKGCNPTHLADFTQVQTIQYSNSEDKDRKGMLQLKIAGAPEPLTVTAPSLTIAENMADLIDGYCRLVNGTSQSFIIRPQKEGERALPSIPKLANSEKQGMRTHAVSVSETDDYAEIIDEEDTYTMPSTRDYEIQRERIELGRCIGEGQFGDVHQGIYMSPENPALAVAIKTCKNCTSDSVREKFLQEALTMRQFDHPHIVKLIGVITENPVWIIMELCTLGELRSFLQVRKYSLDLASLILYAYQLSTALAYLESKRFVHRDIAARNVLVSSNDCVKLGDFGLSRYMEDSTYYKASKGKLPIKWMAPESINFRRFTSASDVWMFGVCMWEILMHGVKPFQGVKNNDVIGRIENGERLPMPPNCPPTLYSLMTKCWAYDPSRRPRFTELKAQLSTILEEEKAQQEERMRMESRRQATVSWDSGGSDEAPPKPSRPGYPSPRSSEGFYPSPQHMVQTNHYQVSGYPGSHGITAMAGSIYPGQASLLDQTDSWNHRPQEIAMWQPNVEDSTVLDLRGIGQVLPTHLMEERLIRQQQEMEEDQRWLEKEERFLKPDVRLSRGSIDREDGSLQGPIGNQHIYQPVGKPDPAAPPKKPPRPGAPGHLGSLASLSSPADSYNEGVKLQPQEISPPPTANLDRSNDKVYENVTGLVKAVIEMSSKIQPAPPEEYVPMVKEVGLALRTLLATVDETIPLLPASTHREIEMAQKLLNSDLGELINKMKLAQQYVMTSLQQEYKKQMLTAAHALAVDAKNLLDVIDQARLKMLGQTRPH
# [4] = test system: Fibrinogen (Alexa647-labelled); assay: fibrinogen binders on compound microarrays, profiling panel, artefact control for SMM control-protein annotation, biochemical, small-molecule microarray, 635/667 nm fluorescence (AID 1131); settings: fibrinogen-A647 binding fluorescence, higher = more signal;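 further: z-score merges 667 nm fluorescence with per-spot signal-to-noise over triplicate slides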
# [5] = biological target: Follistatin (Homo sapiens) (UniProt P19883); assay: follistatin binders on small-molecule microarrays, primary screen, biochemical, small-molecule microarray, 635/667 nm fluorescence (AID 1132); settings: FST binding, 635 nm fluorescence, higher = more signal
# Chain of Follistatin (Homo sapiens) (P19883 whole entry, looked up): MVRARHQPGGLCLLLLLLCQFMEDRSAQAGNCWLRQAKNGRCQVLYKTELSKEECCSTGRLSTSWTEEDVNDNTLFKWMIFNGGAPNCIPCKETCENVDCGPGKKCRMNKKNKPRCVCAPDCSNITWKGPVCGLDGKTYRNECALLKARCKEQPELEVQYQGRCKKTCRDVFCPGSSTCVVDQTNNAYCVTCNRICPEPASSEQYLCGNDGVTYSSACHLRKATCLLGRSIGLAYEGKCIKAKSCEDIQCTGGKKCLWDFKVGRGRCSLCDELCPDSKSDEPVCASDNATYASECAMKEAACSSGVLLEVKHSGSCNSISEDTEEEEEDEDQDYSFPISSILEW
# [6] = biological target: Fibroblast growth factor 2 (Homo sapiens) (UniProt P09038); assay: FGF2 binders on small-molecule microarrays, primary screen, biochemical, small-molecule microarray, 635/667 nm fluorescence (AID 1133); settings: small-molecule microarray binding, FGF2, fluorescence 635/667; higher = more signal
# Chain of Fibroblast growth factor 2 (Homo sapiens) (P09038 whole entry, looked up): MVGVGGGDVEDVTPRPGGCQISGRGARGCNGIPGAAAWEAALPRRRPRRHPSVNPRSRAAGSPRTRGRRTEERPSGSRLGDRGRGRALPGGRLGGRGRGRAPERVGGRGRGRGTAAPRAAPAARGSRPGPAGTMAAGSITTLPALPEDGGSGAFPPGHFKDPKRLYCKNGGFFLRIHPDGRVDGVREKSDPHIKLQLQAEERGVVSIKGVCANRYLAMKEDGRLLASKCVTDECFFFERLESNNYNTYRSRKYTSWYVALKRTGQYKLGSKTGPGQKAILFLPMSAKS
# [7] = mitochondrial membrane potential change in A549 cells, profiling panel, cell-based, JC-1 fluorescence, basal, 24 h, 100 nL (AID 1138); settings: higher = more signal;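 further: A549 lung adenocarcinoma cells under basal conditions with no added stimulus; test concentration not given here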
# Lefty1 = Lefty1 binders on small-molecule microarrays, primary screen, biochemical, small-molecule microarray, 635/667 nm fluorescence (AID 1139); settings: small-molecule microarray binding, fluorescence 635/667; higher = more signal
# [8] = test system: wheat germ agglutinin (Triticum aestivum), Alexa647-labelled; assay: wheat germ agglutinin binders on compound microarrays, profiling panel, artefact control for SMM control-protein annotation, biochemical, small-molecule microarray, 635/667 nm fluorescence (AID 1140); settings: WGA-A647 binding, 635 nm fluorescence, higher = more signal;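 further: score merges 667 nm feature emission with signal to noise over triplicate slides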
# [9] = biological target: Luciferin 4-monooxygenase (Photinus pyralis) (UniProt P08659); assay: firefly luciferase enzyme inhibitors, primary screen, biochemical, luminescence, purified enzyme, 2006 set (AID 1141); settings: SteadyGlo luminescence, 30 min, higher = more signal, called active from +8 up or from −8 down;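 further: cell-free assay with purified firefly luciferase at 100 ng per well in PBS; test concentration not given here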
# Chain of Luciferin 4-monooxygenase (Photinus pyralis) (P08659 whole entry, looked up): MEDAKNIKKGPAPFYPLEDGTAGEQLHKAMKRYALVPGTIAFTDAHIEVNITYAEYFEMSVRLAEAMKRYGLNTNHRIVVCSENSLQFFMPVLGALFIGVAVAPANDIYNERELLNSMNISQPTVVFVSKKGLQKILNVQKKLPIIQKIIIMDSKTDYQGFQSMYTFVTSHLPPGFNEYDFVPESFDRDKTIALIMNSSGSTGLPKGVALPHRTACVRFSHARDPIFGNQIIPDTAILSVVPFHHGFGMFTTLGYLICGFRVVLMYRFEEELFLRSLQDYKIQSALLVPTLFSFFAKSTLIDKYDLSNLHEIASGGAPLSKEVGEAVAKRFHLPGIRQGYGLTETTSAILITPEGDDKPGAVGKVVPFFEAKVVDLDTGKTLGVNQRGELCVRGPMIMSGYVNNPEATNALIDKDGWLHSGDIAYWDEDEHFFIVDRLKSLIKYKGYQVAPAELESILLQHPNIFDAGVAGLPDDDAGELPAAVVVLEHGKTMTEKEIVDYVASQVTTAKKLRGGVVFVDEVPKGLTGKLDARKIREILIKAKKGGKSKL
# [10] = test system: Wnt5a (protein binding on small-molecule microarray); assay: Wnt5a binders on small-molecule microarray, primary screen, biophysical, 635/667 nm fluorescence (AID 1142); settings: 635 nm fluorescence, higher = more signal;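 further: fluorescence read at 667 nm with signal to noise per printed feature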
# [11] = cell viability in Huh7 cells, primary screen, cytotoxicity control for HCV replication inhibitor project, CellTiter-Glo luminescence, basal, 48 h (AID 1143); settings: Huh7 HCV replicon, higher = more signal, called active from +8 up or from −8 down;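 further: Huh7 hepatoma cells carrying a hepatitis C replication reporter with no stimulus; test concentration not given here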
# [12] = P. aeruginosa biofilm formation inhibitors, primary screen, PAO1 strain, BacTiter-Glo luminescence, LB-PBS (AID 1144); settings: 12 h, higher = more signal
# [13] = CREB reporter modulators without forskolin, primary screen, cell-based, PC12, CRE-LacZ reporter, unstimulated (AID 1145); settings: no forskolin, luminescence, 4.5 h, higher = more signal, called active from +8 up or from −8 down
# [14] = CREB reporter modulators under forskolin, primary screen, cell-based, PC12, CRE-LacZ reporter, forskolin-stimulated (AID 1146); settings: luminescence, 4.5 h, higher = more signal, called active from +8 up or from −8 down;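 further: PC12 cells with 6xCRE LacZ reporter stimulated by forskolin 10 µM; beta-galactosidase reporter signal reflecting CREB driven transcription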
# [15] = biological target: Streptavidin (Streptomyces avidinii) (UniProt P22629); assay: streptavidin binders on small-molecule microarray, primary screen, artefact control for SMM compound annotation, biophysical, 635/667 nm fluorescence (AID 1147); settings: streptavidin binding, higher = more signal;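 further: signal reflects streptavidin binding to arrayed compounds as a control protein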
# Chain of Streptavidin (Streptomyces avidinii) (P22629 whole entry, looked up): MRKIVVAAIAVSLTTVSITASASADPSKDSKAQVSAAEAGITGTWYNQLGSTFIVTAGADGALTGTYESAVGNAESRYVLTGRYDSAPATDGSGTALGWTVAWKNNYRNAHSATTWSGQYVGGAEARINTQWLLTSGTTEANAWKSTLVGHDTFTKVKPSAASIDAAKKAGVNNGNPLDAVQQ
# [16] = small-molecule binders of probe aInhba, primary screen, biochemical, small-molecule microarray, 635/667 nm fluorescence (AID 1148); settings: higher = more signal;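 further: score merges 667nm spot fluorescence with signal-to-noise for antibody binding to printed compounds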
# Torsin-1A (Homo sapiens) [17] = biological target: Torsin-1A (Homo sapiens) (UniProt O14656); assay: torsin A binders from cell lysate, primary screen, small-molecule microarray, wild-type, 635/667 nm (AID 1149); settings: COS7 hTOR1A-WT lysate, 635 nm fluorescence, higher = more signal
# Chain of Torsin-1A (Homo sapiens) (O14656 whole entry, looked up): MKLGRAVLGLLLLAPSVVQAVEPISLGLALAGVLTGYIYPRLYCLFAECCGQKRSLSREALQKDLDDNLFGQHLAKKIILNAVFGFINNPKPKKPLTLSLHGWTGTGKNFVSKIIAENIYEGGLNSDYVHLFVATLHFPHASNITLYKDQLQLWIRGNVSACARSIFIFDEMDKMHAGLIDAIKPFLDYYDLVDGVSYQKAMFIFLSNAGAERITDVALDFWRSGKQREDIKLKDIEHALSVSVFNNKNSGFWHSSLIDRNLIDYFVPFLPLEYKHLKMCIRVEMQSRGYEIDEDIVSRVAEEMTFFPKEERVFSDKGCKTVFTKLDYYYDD
# Torsin-1A (Homo sapiens) [18] = biological target: Torsin-1A (Homo sapiens) (UniProt O14656); assay: small-molecule binders of mutant TOR1A in lysate, primary screen, cell lysate, small-molecule microarray, COS7 lysate, 635/667 nm fluorescence (AID 1150); settings: COS7 hTOR1A mutant lysate, 635 nm fluorescence, higher = more signal;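 further: score pools 667 nm emission and signal to noise measuring lysate protein binding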
# [19] = test system: Sonic hedgehog protein (Shh); assay: small-molecule binders of Shh protein, primary screen, biochemical, small-molecule microarray, 635/667 nm fluorescence (AID 1151); settings: small-molecule microarray binding, 635 nm fluorescence; higher = more signal;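 further: Shh protein binding to compounds spotted on small-molecule microarray slides; score combines spot fluorescence intensity with signal-to-noise across triplicate slides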
Structure (SMILES),composite z-score [1],composite z-score [2],composite z-score [3],composite z-score [4],composite z-score [5],composite z-score [6],z-score [7],composite z-score (Lefty1),composite z-score [8],z-score [9],composite z-score [10],z-score [11],z-score [12],z-score [13],z-score [14],composite z-score [15],composite z-score [16],composite z-score (Torsin-1A (Homo sapiens) [17]),composite z-score (Torsin-1A (Homo sapiens) [18]),composite z-score [19]
C=CCOC(=O)[C@H]1[C@@H]2C(=O)O[C@@H](c3ccccc3)[C@@H](c3ccccc3)N2[C@@H](c2ccc(OCCOC(=O)[C@H]3C[C@H]4C(=O)N5CCC[C@H]5C(=O)N4[C@H]3c3ccc(O)cc3)cc2)[C@]12C(=O)Nc1ccccc12,0.442,1.26,1.13,0.598,1.39,1.96,-1.42,1.42,0.0976,-0.205 (inactive),0.753,-0.568 (inactive),-0.696 (inactive),0.415 (inactive),-0.702 (inactive),0.116,-0.217,0.874,1.1,1.8
CC(=O)n1cc(C(O)C2C=CC3C(=O)N(C)C(=O)C3N2Nc2ccccc2)c2ccccc21 (stereo not given),1.88,1.11,0.214,0.898,1.12,0.607,-0.0732,0.859,0.809,0.376 (inactive),0.19,1.08 (inactive),-0.114 (inactive),0.0569 (inactive),-0.172 (inactive),1.13,0.246,0.383,0.606,1.04
O=C(NCc1ccccc1)[C@@]1(Cc2ccccc2)N=C(c2ccc(OCCCO)cc2)O[C@H]1c1ccccc1,1.47,1.22,0.45,0.866,0.368,-0.352,0.164,-0.872,1.05,0.712 (inactive),0.209,-3.5 (inactive),-0.883 (inactive),-0.183 (inactive),-0.413 (inactive),1.15,0.161,0.924,0.918,-0.183
COC(=O)[C@@]1(Cc2ccc(F)cc2)[C@H]2c3cc(C(=O)N(C)C)n(Cc4nc5ccccc5[nH]4)c3C[C@H]2CN1C(=O)c1ccccc1,1.11,1.28,0.187,0.843,0.526,-0.634,-0.0117,-0.0816,0.488,-0.625 (inactive),0.507,-0.574 (inactive),0.528 (inactive),1.53 (inactive),0.678 (inactive),0.711,0.348,-0.806,0.484,-0.586
C=CCC(OC(C)=O)[C@@H]1[C@@H](N(Cc2cccc3ccccc23)C(=O)c2ccc(-c3ccccc3)cc2)c2cc(OCCCO)ccc2N1C(=O)Cc1ccc(OC)cc1 (stereo not given in full),0.364,-0.128,0.179,0.603,0.652,-0.0199,1.06,0.246,0.281,0.912 (inactive),0.36,-0.454 (inactive),-0.266 (inactive),-0.491 (inactive),0.117 (inactive),0.311,0.0018,0.0276,-0.265,0.179
O=C1NCC(=O)N2[C@@H]1C[C@@H](C(=O)O)[C@H]2c1cccc(OCCO)c1,1.85,1.34,4.87,0.654,1.52,1.5,0.221,1.84,1.45,-0.707 (inactive),2.26,-0.095 (inactive),4.41 (inactive),0.822 (inactive),-0.393 (inactive),2.8,2.16,3.24,3.69,1.63
O=C1OCCC/C=C\[C@H]2OC34C=CCN(Cc5ccccc5)C(=O)[C@H]3N(CCCCCCO)C(=O)[C@@H]4C12 (stereo not given in full),0.727,-0.39,0.0123,-1.98,-1.61,-0.929,1.59,-1.55,-0.513,-1.76 (inactive),-0.489,0.233 (inactive),-1.14 (inactive),1.01 (inactive),0.0851 (inactive),-0.821,-0.147,-0.309,1.9,-0.693
C=CC[C@@]1(C(=O)N(C)C)N=C(c2ccc(OCCCO)cc2)O[C@@H]1c1ccccc1N=[N+]=[N-],3.01,1.22,0.489,0.776,1.28,0.26,0.857,0.406,1.33,-9.07 (active),0.554,-2.25 (inactive),0.557 (inactive),0.227 (inactive),-0.825 (inactive),1.28,0.274,0.722,1.03,0.264
CC[C@@H]1C=C(C(=O)O)[C@H](c2ccco2)N1S(=O)(=O)c1ccc(C)cc1,0.2,-0.522,1.32,-1.13,1,-0.152,-1.09,-0.165,0.839,1.09 (inactive),-0.291,0.433 (inactive),-0.187 (inactive),-0.518 (inactive),1.1 (inactive),0.402,0.0228,-0.282,0.222,0.374
C=CCNC(=O)[C@@H]1[C@H]2C(=O)O[C@H](c3ccccc3)[C@H](c3ccccc3)N2[C@H](c2ccc(OCCO)cc2)[C@@]12C(=O)Nc1ccc(C#Cc3ccc(OC)cc3)cc12,0.785,1.18,0.452,0.798,1.42,0.989,-1.87,1.57,1.17,-0.398 (inactive),0.233,-4.16 (inactive),-0.486 (inactive),-0.195 (inactive),0.236 (inactive),1.01,0.0125,0.406,0.602,1.64
